# Results taken from PMC7862700, “An all-to-all approach to the identification of sequence-specific readers for epigenetic DNA modifications on cytosine”.
# Key:
# Assay in all cases: DAPPL (digital affinity profiling via proximity ligation, sequencing); 10 mM Tris-HCl pH 7.5, 50 mM NaCl, 1 mM DTT, 4% glycerol, room temperature, 30 min; GST-TFs on glutathione beads, 16-mer random dsDNA library, 0.1% formaldehyde crosslink after washing; high values mean tight binding
# Conditions in all cases: protein: recombinant; tags: N-terminal GST; dsDNA, one strand shown
# FLI1 = target: T1, FLI1 (Homo sapiens, UniProt Q01543 1-452)
# T1 sequence: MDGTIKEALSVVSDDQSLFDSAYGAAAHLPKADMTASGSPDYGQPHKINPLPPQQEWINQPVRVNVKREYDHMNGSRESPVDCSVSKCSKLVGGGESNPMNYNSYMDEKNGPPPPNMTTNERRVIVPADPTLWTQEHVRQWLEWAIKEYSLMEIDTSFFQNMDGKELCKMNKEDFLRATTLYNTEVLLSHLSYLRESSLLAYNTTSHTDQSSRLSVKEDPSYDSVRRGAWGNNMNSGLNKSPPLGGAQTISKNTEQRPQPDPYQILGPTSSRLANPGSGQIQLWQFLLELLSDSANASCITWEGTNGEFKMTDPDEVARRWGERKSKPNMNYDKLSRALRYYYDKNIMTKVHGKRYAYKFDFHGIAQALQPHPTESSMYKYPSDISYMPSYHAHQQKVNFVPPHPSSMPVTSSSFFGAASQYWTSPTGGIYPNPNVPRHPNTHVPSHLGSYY
# Procedure, shortened: (§1)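 Pools were built from human transcription factors expressed in yeast as GST fusions, captured on glutathione beads and DNA-barcoded, along with a tag-only sample. Incubation with 200 nmole of a 16-mer random double-stranded DNA library lasted 30 min at room temperature in Tris/NaCl/DTT/glycerol buffer, and was followed by washing, 0.1% formaldehyde crosslinking, proximity ligation, PCR amplification and Illumina NextSeq500 sequencing. Binding signal is the quotient of each hexamer's read frequency for a factor and its frequency for the tag-only sample.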
# ELK1 = target: T2, ELK1 (Homo sapiens, UniProt P19419 1-428)
# T2 sequence: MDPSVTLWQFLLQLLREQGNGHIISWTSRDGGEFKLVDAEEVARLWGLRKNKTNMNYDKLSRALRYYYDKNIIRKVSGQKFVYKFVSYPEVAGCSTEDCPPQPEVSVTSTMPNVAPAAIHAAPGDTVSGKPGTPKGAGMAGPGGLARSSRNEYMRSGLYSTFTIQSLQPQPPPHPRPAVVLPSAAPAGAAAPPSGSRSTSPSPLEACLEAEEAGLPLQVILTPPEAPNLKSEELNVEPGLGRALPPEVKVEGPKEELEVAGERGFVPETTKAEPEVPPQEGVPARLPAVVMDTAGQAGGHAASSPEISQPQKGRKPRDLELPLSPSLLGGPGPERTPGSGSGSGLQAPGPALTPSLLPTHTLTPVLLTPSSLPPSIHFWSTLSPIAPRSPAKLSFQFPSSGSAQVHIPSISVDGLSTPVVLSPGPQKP
# Procedure, shortened: as §1
# GABPA = target: T3, GABPA (Homo sapiens, UniProt Q06546 1-454)
# T3 sequence: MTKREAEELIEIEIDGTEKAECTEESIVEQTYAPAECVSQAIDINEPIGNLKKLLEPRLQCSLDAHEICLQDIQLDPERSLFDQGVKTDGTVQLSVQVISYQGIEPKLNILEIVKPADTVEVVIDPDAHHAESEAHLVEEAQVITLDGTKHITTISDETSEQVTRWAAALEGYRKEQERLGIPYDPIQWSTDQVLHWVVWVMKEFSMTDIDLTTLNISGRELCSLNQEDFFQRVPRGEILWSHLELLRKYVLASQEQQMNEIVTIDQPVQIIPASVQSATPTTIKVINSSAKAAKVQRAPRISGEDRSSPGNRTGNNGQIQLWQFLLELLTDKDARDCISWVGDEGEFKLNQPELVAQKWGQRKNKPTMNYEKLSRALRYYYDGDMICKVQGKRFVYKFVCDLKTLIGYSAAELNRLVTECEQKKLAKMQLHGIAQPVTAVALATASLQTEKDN
# Procedure, shortened: as §1
# ERG = target: T4, ERG (Homo sapiens, UniProt P11308 1-479)
# T4 sequence: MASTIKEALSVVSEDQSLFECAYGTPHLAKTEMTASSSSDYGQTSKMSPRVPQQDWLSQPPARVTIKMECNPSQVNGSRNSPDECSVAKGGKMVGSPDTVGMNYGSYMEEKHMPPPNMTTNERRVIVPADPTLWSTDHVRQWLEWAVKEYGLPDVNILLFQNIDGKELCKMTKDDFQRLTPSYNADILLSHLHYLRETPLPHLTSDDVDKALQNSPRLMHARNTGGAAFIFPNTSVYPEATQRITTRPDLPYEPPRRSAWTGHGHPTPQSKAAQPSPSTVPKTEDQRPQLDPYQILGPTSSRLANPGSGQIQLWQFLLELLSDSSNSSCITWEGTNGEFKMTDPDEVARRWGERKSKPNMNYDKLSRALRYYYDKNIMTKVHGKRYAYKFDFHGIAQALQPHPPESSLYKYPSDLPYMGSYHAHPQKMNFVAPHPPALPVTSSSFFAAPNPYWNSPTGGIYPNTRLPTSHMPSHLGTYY
# Procedure, shortened: as §1
# ELF1 = ELF1 (Homo sapiens, UniProt P32519 1-619)
# Sequence of ELF1 (P32519 whole entry): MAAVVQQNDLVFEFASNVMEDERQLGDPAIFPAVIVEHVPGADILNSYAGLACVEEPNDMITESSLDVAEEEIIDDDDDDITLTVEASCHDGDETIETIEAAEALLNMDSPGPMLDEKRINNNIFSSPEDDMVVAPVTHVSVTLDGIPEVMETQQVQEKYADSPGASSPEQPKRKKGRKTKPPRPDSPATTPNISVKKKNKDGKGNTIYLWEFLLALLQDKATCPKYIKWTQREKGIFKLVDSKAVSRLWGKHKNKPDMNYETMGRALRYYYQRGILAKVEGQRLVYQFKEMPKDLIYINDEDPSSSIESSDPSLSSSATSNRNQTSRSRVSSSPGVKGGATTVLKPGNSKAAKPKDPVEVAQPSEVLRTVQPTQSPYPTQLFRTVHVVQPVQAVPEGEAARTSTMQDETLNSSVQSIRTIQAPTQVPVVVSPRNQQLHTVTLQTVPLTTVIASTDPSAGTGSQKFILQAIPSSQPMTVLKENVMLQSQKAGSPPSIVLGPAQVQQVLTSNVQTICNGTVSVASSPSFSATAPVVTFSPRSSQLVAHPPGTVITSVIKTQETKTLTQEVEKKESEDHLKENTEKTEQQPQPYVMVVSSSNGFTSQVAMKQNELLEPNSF
# Procedure, shortened: as §1
# EHF = target: T5, EHF (Homo sapiens, UniProt Q9NZC4 1-300)
# T5 sequence: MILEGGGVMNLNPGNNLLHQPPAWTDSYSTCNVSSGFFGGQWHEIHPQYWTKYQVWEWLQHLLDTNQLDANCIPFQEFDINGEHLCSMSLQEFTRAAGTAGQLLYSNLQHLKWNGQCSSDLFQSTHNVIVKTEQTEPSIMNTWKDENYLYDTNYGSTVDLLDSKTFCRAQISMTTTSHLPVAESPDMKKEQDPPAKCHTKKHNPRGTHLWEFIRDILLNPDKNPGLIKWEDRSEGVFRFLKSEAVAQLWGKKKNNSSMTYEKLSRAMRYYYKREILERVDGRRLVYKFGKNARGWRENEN
# Procedure, shortened: as §1
# SPI1 = SPI1 (Homo sapiens, UniProt P17947 1-270)
# Procedure, shortened: as §1
# SPIB = SPIB (Homo sapiens, UniProt Q01892 1-262)
# Sequence of SPIB (Q01892 whole entry): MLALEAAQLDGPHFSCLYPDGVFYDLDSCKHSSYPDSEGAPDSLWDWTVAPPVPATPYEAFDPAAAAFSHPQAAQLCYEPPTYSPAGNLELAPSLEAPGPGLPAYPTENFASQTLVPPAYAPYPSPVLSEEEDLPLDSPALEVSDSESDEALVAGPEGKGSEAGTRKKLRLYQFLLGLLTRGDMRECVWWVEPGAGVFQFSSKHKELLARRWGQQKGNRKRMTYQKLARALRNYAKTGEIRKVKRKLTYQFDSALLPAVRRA
# Procedure, shortened: as §1
# ELK3 = target: T6, ELK3 (Homo sapiens, UniProt P41970 1-407)
# T6 sequence: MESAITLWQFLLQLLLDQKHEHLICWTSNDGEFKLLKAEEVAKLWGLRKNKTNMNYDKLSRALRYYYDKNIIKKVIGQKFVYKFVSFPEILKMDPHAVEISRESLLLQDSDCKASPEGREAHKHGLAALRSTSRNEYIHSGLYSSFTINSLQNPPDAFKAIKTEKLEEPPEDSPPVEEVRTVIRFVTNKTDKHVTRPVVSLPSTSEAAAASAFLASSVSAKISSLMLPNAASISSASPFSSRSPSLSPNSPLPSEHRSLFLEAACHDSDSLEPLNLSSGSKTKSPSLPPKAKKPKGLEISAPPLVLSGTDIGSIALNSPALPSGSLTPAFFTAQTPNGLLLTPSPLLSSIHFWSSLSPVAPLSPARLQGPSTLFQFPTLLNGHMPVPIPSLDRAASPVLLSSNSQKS
# Procedure, shortened: as §1
# ETV5 = ETV5 (Homo sapiens, UniProt P41161 1-510)
# Sequence of ETV5 (P41161 whole entry): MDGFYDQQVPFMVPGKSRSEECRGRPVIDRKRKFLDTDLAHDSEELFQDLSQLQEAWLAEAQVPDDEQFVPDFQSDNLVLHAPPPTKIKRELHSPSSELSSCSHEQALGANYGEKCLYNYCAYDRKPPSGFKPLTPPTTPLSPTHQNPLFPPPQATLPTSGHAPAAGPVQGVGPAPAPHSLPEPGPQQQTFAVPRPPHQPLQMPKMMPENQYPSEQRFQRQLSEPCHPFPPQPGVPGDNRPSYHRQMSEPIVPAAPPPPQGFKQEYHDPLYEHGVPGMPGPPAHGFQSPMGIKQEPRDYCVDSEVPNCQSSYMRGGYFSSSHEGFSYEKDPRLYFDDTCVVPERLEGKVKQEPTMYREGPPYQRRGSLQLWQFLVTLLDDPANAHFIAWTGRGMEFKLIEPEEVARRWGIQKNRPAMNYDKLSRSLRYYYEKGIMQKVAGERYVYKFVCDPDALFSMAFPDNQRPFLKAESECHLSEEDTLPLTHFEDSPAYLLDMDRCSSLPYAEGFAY
# Procedure, shortened: as §1
# ELF4 = ELF4 (Homo sapiens, UniProt Q99607 1-663)
# Sequence of ELF4 (Q99607 whole entry): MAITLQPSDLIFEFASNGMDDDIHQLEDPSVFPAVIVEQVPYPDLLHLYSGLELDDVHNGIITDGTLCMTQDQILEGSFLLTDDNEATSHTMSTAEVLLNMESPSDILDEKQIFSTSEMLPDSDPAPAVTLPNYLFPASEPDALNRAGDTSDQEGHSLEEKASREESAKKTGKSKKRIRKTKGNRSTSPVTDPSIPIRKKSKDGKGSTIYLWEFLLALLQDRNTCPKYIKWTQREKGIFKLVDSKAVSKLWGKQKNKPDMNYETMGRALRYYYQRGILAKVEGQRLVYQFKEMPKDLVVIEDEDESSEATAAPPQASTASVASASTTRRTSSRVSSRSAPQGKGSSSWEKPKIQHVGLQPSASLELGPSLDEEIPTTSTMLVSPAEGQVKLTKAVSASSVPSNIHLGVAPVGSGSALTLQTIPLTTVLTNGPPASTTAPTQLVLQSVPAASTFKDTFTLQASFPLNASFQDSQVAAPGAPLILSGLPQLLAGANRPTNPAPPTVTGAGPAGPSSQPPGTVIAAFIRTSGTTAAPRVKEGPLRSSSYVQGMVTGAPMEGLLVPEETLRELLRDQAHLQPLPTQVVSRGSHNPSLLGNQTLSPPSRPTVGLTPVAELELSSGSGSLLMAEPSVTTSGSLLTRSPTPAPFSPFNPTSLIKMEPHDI
# Procedure, shortened: as §1
# ELF3 = target: T7, ELF3 (Homo sapiens, UniProt P78545 1-371)
# T7 sequence: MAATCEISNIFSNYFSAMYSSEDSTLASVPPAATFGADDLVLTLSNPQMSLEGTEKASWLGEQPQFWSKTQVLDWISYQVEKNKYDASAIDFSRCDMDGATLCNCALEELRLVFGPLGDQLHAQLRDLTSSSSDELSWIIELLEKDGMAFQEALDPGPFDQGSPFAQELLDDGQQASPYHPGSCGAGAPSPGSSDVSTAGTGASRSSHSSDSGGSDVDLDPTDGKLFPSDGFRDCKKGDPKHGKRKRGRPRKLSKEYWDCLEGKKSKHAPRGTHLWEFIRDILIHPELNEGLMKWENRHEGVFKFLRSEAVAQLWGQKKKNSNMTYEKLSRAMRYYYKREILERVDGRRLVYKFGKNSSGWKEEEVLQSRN
# Procedure, shortened: as §1
# ETV1 = ETV1 (Homo sapiens, UniProt P50549 1-477)
# Sequence of ETV1 (P50549 whole entry): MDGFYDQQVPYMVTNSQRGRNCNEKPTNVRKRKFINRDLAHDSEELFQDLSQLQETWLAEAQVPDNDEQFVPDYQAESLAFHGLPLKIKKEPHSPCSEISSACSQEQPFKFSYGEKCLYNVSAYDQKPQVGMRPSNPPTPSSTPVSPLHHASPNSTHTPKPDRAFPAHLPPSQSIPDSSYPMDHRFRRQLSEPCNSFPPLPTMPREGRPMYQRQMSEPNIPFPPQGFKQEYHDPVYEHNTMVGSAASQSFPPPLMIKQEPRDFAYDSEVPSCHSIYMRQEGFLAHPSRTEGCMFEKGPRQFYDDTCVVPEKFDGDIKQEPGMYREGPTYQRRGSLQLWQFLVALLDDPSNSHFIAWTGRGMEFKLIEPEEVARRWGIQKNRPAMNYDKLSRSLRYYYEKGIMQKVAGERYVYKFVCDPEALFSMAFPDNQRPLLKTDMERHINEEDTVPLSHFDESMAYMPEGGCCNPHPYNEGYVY
# Procedure, shortened: as §1
# ERF = target: T8, ERF (Homo sapiens, UniProt P50548 1-548)
# T8 sequence: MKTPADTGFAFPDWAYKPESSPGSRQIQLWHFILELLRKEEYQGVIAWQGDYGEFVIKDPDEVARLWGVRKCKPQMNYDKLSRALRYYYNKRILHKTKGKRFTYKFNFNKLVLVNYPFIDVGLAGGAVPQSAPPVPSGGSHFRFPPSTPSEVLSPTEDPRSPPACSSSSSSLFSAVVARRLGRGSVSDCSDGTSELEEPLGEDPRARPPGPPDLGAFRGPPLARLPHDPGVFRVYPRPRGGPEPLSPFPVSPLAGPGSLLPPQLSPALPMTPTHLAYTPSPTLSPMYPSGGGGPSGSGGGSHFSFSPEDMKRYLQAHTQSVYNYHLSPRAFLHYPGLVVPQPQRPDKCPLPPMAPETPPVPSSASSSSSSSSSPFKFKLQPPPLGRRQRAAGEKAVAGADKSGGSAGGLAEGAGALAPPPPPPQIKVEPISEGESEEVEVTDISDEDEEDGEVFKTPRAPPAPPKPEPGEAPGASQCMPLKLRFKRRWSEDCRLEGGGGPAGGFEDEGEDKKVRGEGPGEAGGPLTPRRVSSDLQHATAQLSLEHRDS
# Procedure, shortened: as §1
# ETV3L = target: T9, ETV3L (Homo sapiens, UniProt Q6ZN32 1-361)
# T9 sequence: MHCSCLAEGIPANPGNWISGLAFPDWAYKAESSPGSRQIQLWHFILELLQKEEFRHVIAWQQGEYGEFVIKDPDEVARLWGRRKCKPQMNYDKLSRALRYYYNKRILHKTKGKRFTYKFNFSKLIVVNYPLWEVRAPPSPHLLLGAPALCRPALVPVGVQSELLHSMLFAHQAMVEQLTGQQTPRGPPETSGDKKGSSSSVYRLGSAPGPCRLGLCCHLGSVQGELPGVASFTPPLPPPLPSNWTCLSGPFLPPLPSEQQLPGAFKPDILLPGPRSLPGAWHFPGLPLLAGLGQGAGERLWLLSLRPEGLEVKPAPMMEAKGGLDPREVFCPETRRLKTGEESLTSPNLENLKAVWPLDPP
# Procedure, shortened: as §1
# ETS2 = target: T10, ETS2 (Homo sapiens, UniProt P15036 1-469)
# T10 sequence: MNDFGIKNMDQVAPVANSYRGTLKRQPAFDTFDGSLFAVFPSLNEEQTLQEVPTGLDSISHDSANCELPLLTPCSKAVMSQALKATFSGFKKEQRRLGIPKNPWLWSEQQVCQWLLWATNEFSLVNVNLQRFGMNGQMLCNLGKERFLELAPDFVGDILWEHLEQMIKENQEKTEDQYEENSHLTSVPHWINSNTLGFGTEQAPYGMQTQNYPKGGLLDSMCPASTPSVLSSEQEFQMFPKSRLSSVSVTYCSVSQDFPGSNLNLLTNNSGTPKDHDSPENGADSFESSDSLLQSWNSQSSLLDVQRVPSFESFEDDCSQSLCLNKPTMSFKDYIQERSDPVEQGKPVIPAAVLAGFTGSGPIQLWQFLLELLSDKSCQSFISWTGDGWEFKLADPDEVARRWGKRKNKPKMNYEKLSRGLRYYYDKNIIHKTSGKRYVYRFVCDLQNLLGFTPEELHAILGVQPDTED
# Procedure, shortened: as §1
# ETV7 = target: T11, ETV7 (Homo sapiens, UniProt Q9Y603 1-341)
# T11 sequence: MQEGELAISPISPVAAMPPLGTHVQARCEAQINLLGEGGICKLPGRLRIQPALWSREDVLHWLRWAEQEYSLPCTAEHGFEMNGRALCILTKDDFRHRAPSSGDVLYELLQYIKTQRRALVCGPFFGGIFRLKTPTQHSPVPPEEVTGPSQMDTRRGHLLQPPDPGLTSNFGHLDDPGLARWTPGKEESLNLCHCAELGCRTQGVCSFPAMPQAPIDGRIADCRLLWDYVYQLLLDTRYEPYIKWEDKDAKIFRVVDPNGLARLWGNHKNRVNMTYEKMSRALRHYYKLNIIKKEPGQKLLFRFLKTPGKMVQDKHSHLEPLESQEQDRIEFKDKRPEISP
# Procedure, shortened: as §1
# ETV3 = target: T12, ETV3 (Homo sapiens, UniProt P41162-2 1-143)
# T12 sequence: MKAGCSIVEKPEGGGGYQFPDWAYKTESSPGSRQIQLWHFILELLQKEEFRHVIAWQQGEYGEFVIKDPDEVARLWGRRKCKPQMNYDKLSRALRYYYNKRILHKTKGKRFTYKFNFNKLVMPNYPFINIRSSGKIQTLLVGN
# Procedure, shortened: as §1
sequence,measurement,setting,value
GCTGCG,binding signal,FLI1,"1.01 fold enrichment (6-mer frequency, TF over GST control)"
same,binding signal,ELK1,"1.12 fold enrichment (6-mer frequency, TF over GST control)"
same,binding signal,GABPA,"1.1 fold enrichment (6-mer frequency, TF over GST control)"
same,binding signal,ERG,"1.09 fold enrichment (6-mer frequency, TF over GST control)"
same,binding signal,ELF1,"1.13 fold enrichment (6-mer frequency, TF over GST control)"
same,binding signal,EHF,"1.21 fold enrichment (6-mer frequency, TF over GST control)"
same,binding signal,SPI1,"1.08 fold enrichment (6-mer frequency, TF over GST control)"
same,binding signal,SPIB,"1.08 fold enrichment (6-mer frequency, TF over GST control)"
same,binding signal,ELK3,"1.04 fold enrichment (6-mer frequency, TF over GST control)"
same,binding signal,ETV5,"1.12 fold enrichment (6-mer frequency, TF over GST control)"
same,binding signal,ELF4,"1.1 fold enrichment (6-mer frequency, TF over GST control)"
same,binding signal,ELF3,"1.03 fold enrichment (6-mer frequency, TF over GST control)"
same,binding signal,ETV1,"1.16 fold enrichment (6-mer frequency, TF over GST control)"
same,binding signal,ERF,"1.08 fold enrichment (6-mer frequency, TF over GST control)"
same,binding signal,ETV3L,"1.13 fold enrichment (6-mer frequency, TF over GST control)"
same,binding signal,ETS2,"1.14 fold enrichment (6-mer frequency, TF over GST control)"
same,binding signal,ETV7,"1.19 fold enrichment (6-mer frequency, TF over GST control)"
same,binding signal,ETV3,"1.07 fold enrichment (6-mer frequency, TF over GST control)"
